We go through 20 compounds from PubChem BioAssay.

In general, inhibition refers to the change of the read-out against control, counted positive when it falls.

A number with no mark means an inactive call. For some of these results: Results with a measured potency or affinity are listed apart. Calls of active or inactive are those of the source. Unless noted, the rule behind the calls is not given here.

Assay [1] in a line: antimalarial activity against Dd2 strain (AID 2302;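 active = growth inhibition above 50% at the single 2 µM test dose, taken to imply half-maximal potency below 2 µM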;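 note: 0% = DMSO untreated growth and 100% = chloroquine plus artemisinin killed control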). As to conditions: P. falciparum Dd2 in RBCs, LDH growth readout, 72 h; at 2 µM; stronger effect = higher value.
Assay [2] is described as follows: human hepatoma cell viability loss – ATP luminescence, cytotoxicity control for P. falciparum antimalarial project, primary screen (AID 2303;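 active = inhibition above 50%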;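 note: 0% = DMSO wells and 100% = digitonin-killed cells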). Conditions: HepG2 viability, 24-48 h, at 10 µM, stronger effect = higher value.
Assay [3] deals with L-lactate dehydrogenase (Plasmodium falciparum (isolate CDC / Honduras)) (UniProt Q27743). The experiment in a line: PfLDH activity inhibition – cell lysate, 3D7 strain, counter-screen for P. falciparum growth inhibition project (AID 2304).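 Note: 0% = vehicle and 100% = reference inhibitor.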 As to conditions: P. falciparum 3D7 crude extract, LDH APAD/NBT absorbance; at 2 µM; stronger effect = higher value. On the technique in general: The purpose of a counterscreen is to sort out artefacts and off-target activity.
Sequence of L-lactate dehydrogenase (Plasmodium falciparum (isolate CDC / Honduras)) (Q27743 whole entry, looked up): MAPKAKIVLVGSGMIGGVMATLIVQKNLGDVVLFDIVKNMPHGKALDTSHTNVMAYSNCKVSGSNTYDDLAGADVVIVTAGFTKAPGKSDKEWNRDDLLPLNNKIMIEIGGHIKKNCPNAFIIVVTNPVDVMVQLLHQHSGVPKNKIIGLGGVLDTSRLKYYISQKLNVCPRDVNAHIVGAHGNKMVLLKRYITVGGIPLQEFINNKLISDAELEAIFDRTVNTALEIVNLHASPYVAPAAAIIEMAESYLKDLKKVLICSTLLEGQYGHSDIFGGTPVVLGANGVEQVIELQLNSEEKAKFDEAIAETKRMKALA

The nature of assay [4]: inhibition of 3D7 malaria parasite growth – strain 3D7 (AID 2306).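 Note: 0% = DMSO wells and 100% = chloroquine plus artemisinin control wells.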 Conditions: P. falciparum 3D7 erythrocytic growth, LDH absorbance, 72 h; at 2 µM; stronger effect = higher value.
Assay [5] addresses Calcium-dependent protein kinase 1 (Plasmodium falciparum (isolate 3D7)) (UniProt P62344). The assay can be described thus: PfCDPK1 kinase inhibitors, biochemical, TCAMS library (AID 1159585; cut-off not given, nearly all actives have IC50 up to about 0.98 µM;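 note: inhibitors leave more ATP so luminescence rises with inhibition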). Conditions: recombinant PfCDPK1, Kinase-Glo ATP depletion luminescence. In general terms: In Kinase-Glo more light means more ATP remaining.
Assay [6] addresses Plasmodium falciparum protein kinase 6 (PK6, PF3D7_1337100) (UniProt Q8IDW1). The experiment in a line: PfPK6 kinase inhibitors, biochemical, TCAMS library (AID 1159586). As to conditions: recombinant PfPK6, Kinase-Glo ATP depletion luminescence.
The target of assay [7] is Protein kinase 7 (PK7), Plasmodium falciparum 3D7 (PF3D7_0213400) (UniProt Q7YTF7). The assay can be described thus: inhibition of Plasmodium PK7 catalytic activity – biochemical, TCAMS antimalarial set, Kinase-Glo luminescence (AID 1159587). Conditions: recombinant PfPK7, Kinase-Glo ATP depletion luminescence.
Sequence of Protein kinase 7 (PK7), Plasmodium falciparum 3D7 (PF3D7_0213400) (Q7YTF7 1-343): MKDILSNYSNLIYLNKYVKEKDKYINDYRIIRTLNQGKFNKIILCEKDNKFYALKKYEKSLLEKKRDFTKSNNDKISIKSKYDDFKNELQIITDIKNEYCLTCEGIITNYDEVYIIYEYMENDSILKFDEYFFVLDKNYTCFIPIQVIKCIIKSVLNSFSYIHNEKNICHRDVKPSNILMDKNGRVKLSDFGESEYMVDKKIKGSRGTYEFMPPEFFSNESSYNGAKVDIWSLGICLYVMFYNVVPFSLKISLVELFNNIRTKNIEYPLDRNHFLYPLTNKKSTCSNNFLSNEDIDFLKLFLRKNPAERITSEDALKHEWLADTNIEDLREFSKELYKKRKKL
In assay [8] the target is Calcium-dependent protein kinase 4 (Plasmodium falciparum (isolate 3D7)) (UniProt Q8IBS5). The experiment in a line: PfCDPK4 kinase inhibitors, biochemical, TCAMS library (AID 1159588; cut-off not given, nearly all actives have IC50 up to about 0.91 µM). Conditions: recombinant PfCDPK4, Kinase-Glo ATP depletion luminescence.
Sequence of Calcium-dependent protein kinase 4 (Plasmodium falciparum (isolate 3D7)) (Q8IBS5 whole entry, looked up): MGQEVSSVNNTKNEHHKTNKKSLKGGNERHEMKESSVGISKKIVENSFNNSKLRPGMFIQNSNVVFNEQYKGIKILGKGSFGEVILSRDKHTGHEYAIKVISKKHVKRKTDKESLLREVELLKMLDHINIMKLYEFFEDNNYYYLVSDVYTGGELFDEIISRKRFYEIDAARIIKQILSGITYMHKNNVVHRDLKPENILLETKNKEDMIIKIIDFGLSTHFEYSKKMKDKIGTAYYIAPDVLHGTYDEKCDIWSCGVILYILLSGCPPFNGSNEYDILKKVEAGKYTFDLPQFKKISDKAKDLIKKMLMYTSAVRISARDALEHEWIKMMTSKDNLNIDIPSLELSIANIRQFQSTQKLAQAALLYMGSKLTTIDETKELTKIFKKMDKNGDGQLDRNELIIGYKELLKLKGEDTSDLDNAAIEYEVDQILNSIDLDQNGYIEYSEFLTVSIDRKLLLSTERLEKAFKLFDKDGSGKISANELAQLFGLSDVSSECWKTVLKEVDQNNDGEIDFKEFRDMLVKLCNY

Sequence of Plasmodium falciparum protein kinase 6 (PK6, PF3D7_1337100) (Q8IDW1 1-305): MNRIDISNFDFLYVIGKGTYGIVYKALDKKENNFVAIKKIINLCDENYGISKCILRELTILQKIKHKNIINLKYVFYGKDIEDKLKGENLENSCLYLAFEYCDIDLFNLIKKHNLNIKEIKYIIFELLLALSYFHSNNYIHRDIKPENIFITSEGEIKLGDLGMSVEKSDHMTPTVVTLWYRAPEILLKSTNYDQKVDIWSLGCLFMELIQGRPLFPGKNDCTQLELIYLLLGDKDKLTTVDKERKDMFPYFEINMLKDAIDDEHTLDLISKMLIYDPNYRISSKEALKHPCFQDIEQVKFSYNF
Sequence of Calcium-dependent protein kinase 1 (Plasmodium falciparum (isolate 3D7)) (P62344 whole entry, looked up): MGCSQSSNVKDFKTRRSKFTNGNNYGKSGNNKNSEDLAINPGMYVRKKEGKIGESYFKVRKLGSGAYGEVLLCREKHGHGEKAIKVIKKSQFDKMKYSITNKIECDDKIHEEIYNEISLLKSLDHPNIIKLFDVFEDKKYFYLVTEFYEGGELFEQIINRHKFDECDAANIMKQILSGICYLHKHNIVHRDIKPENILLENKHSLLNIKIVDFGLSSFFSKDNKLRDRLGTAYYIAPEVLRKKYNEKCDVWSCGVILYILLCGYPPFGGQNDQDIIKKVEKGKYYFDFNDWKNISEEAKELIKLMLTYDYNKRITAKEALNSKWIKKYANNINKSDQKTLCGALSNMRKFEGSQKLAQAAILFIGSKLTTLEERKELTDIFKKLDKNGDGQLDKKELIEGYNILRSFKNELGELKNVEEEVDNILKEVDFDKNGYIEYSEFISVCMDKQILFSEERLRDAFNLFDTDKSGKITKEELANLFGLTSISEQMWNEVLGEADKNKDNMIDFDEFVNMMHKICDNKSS

For the compound `Cc1ccc2nc3c(cc(C(=O)NCc4ccccc4)c(=N)n3CCCn3ccnc3)c(=O)n2c1`, the figures for the growth inhibition in assay [1] and in assay [4] were -1% and 93% (active), respectively. Besides, the figures for the inhibition in assay [2] and in assay [3] were 10% and -3%, respectively. Besides, the outcome in assay [5], in assay [6], in assay [7] and in assay [8] was inactive.
Take `CS(=O)(=O)c1ccc(CNCc2ccc(-c3cccc(-c4nc5ccc(F)cc5[nH]4)c3)cc2)cc1`: the values for the growth inhibition in assay [1] and in assay [4] were 74% (active) and 102% (active), respectively. In addition, the figures for the inhibition in assay [2] and in assay [3] were 33% and -5%, respectively. Besides, the outcome in assay [5], in assay [6], in assay [7] and in assay [8] was inactive.
In the case of `Cc1cccc(Cn2c(Cc3ccccc3)nnc2Sc2ccc([N+](=O)[O-])c(C#N)c2)c1`, the growth inhibition was 3% in assay [1] and 91% (active) in assay [4]. Moreover, the figures for the inhibition in assay [2] and in assay [3] were 17% and -2%, respectively. For the same compound, the outcome in assay [5], in assay [6], in assay [7] and in assay [8] was inactive.
Regarding `C[C@H](Cc1ccc(OCCCCCOc2ccc(C[C@@H](C)NC[C@H](O)c3cccc(Cl)c3)cc2)cc1)NC[C@H](O)c1cccc(Cl)c1`, the growth inhibition in assay [1] is 101% (active); in assay [4], 99% (active). In addition, the inhibition in assay [2] was 99% (active); in assay [3], -1%. Further, the outcome in assay [5], in assay [6], in assay [7] and in assay [8] was inactive.
`CC(=O)c1ccc(NC(=O)CSc2nc(-c3ccccc3Cl)ns2)cc1`: the growth inhibition in assay [1] is 72% (active); in assay [4] it was 89% (active). Also, the figures for the inhibition in assay [2] and in assay [3] were -13% and -1%, respectively. Moreover, the result in assay [5], in assay [6], in assay [7] and in assay [8] was inactive.
Turning to `CCCNCc1ccc(-c2ccc(CN(CCOC)C(=O)c3cnc(C)cn3)cc2)nc1`, the growth inhibition in assay [1] is 14%; in assay [4] it was 81% (active). In addition, the inhibition in assay [2] was -3%; in assay [3], -4%. Moreover, the outcome in assay [5], in assay [6], in assay [7] and in assay [8] was inactive.
Take `NC(N)=NCCCCN(Cc1ccccc1)c1ccccc1`: the growth inhibition in assay [1] is 98% (active); in assay [4], 100% (active). The inhibition in assay [2] and in assay [3] was -4% each time. Besides, the outcome in assay [5], in assay [6], in assay [7] and in assay [8] was inactive.
On to `O=C(NCCN1Cc2ccccc2C1=O)c1ccc(Oc2ccc(C(=O)NCCN3Cc4ccccc4C3=O)cc2)cc1`, for which the growth inhibition is 95% (active) in assay [1] and 99% (active) in assay [4]. Besides, the inhibition was 27% in assay [2] and -1% in assay [3]. In addition, the result in assay [5], in assay [6], in assay [7] and in assay [8] was inactive.
Turning to `Nc1c2c(nc3cc(NC(=O)c4ccc([N+](=O)[O-])cc4)ccc13)CCCC2`, the growth inhibition in assay [1] was 58% (active); in assay [4], 100% (active). In addition, the figures for the inhibition in assay [2] and in assay [3] were 11% and -2%, respectively. The outcome in assay [5], in assay [6], in assay [7] and in assay [8] was inactive.
Consider `Cc1[nH]c(C)c(-c2ccc(OCc3ccc(OC(F)(F)F)cc3)nc2)c(=O)c1Cl`, for which the growth inhibition in assay [1] was 96% (active); in assay [4], 98% (active). Further, the inhibition is 3% in assay [2] and -3% in assay [3]. Further, the outcome in assay [5], in assay [6], in assay [7] and in assay [8] was inactive.
As for `CC(C)Cc1nc2nc(N)nc(N)c2cc1C(C)C`, the growth inhibition is 3% in assay [1] and 96% (active) in assay [4]. The inhibition was 67% (active) in assay [2] and 4% in assay [3]. The result in assay [5], in assay [6], in assay [7] and in assay [8] was inactive.
Consider `c1ccc2c(C3CCN(CCCCOc4ccc5c(c4)CCN(C4CCC4)CC5)CC3)c[nH]c2c1`, for which the values for the growth inhibition in assay [1] and in assay [4] were 100% (active) and 102% (active), respectively. For the same compound, the inhibition was 80% (active) in assay [2] and -3% in assay [3]. Besides, the result in assay [5], in assay [6], in assay [7] and in assay [8] was inactive.
`CN(C)CCCNCc1ccc(-c2ccc(F)c(Cl)c2)o1`: the growth inhibition was 69% (active) in assay [1] and 93% (active) in assay [4]. Also, the inhibition in assay [2] is 29%; in assay [3], -7%. Also, the result in assay [5], in assay [6], in assay [7] and in assay [8] was inactive.
Turning to `CC(C)NC(=O)c1cccc(-c2cccc(OCCN3CCSCC3c3ccccc3)c2)c1` (stereo not given), the growth inhibition in assay [1] was 45%; in assay [4] it was 89% (active). In addition, the inhibition in assay [2] is 24%; in assay [3], 2%. In addition, the result in assay [5], in assay [6], in assay [7] and in assay [8] was inactive.
For the compound `CC(C)N1CCC(N(Cc2ccc(-c3ccc(C(F)(F)F)cc3)cc2)C(=O)Cn2c(CCc3cccc(F)c3F)cc(=O)c3ccccc32)CC1`, the figures for the growth inhibition in assay [1] and in assay [4] were 73% (active) and 99% (active), respectively. Further, the inhibition in assay [2] was 50% (active); in assay [3], -6%. Moreover, the result in assay [5], in assay [6], in assay [7] and in assay [8] was inactive.
In the case of `COc1cc(Br)c(S(=O)(=O)n2cc(CN3CCC(N)CC3)c3cc(Cl)ccc32)cc1OC`, the growth inhibition in assay [1] was 32%; in assay [4] it was 99% (active). Also, the inhibition in assay [2] was 27%; in assay [3], -4%. For the same compound, the result in assay [5], in assay [6], in assay [7] and in assay [8] was inactive.
On to `Nc1cccc(CNCc2cccc(-c3cccc(-c4nc5ccc(C(F)(F)F)cc5[nH]4)c3)c2)c1`, for which the growth inhibition in assay [1] was 96% (active); in assay [4], 102% (active). Moreover, the results for the inhibition in assay [2] and in assay [3] were 8% and 1%, respectively. Further, the outcome in assay [5], in assay [6], in assay [7] and in assay [8] was inactive.
Turning to `CCCCN(CCCC)CCNC(=O)c1cc(OC(F)(F)F)ccc1O`, the growth inhibition was 90% (active) in assay [1] and 93% (active) in assay [4]. The values for the inhibition in assay [2] and in assay [3] were 8% and -8%, respectively. Moreover, the result in assay [5], in assay [6], in assay [7] and in assay [8] was inactive.
`C[C@H](Cc1ccc(OCCCCOc2ccc(C[C@@H](C)NC[C@H](O)c3cccc(Cl)c3)cc2)cc1)NC[C@H](O)c1cccc(Cl)c1`: the growth inhibition in assay [1] was 92% (active); in assay [4], 100% (active). The inhibition in assay [2] is 68% (active); in assay [3], 7%. Moreover, the result in assay [5], in assay [6], in assay [7] and in assay [8] was inactive.
On to `O=C(Nc1ccc(Cn2ncc(N3CCCNCC3)c(Cl)c2=O)cc1)Nc1cc(Cl)cc(Cl)c1`, for which the growth inhibition is 17% in assay [1] and 91% (active) in assay [4]. The inhibition in assay [2] and in assay [3] was 3% in each case. The outcome in assay [5], in assay [6], in assay [7] and in assay [8] was inactive.
